# From PubChem
# In the library only some 3% were active in any assay of this set; here they are far more common.
# IkB sig inh = inhibitors of IkB signaling in ABC-DLBCL cells; ABC-DLBCL IkBa-CBG/CBR dual luciferase ratio, 4 h; response scale: scaled: untreated 0%, proteasome inhibitor 100%; Potency, µM (highest dose often 57.1 µM), without a hit: top-dose IkBa stabilization activation; hit rate 0.04% among 110,000; AID 445; active means well fitted curve in the direction sought with a large enough effect in the signal ratio, not every such curve was filed as active; inconclusive means small, poorly fitted or top-dose-only effect, or a change in a side signal; the % refers to the signal ratio;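 further: the direction sought is a rising ratio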
#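 Luminescence ratio of IκBα-fused green versus native red beetle luciferase in OCI-Ly3 cells, 4 h post-doxycycline with compound; red signal alone, scaled from basal (0%) to zero light (-100%), flagged nonspecific or cytotoxic effects.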
# p53ts 39C kill = p53ts cell cytotoxicity, nonpermissive temperature; AID 902; Potency, µM (top dose mostly 46.1 µM), for inactives: at the top dose activity change, negative = cell killing, usual class: cytotoxic; H1299-p53A138V viability at 39C, ATP luminescence, 24 h; hit rate 1.5% among 130,000; further: on the % scale 0 is the no-effect control and ±100 the full control effect; nearly all actives have a fitted effect of over 55% in size
# p53ts 32C tox = cytotoxicity in p53ts cells at permissive temperature; H1299-p53A138V at 32C, ATP luminescence viability, 24 h; Potency, µM (series often up to 46.1 µM), without a hit: top-dose activity change, negative = cytotoxicity, most hits filed as cytotoxic; hit rate 0.93% among 130,000; AID 924;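 further: 0% = DMSO and -100% = full killing by reference compound; nearly all actives have a fitted effect of over 55% in size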
#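 H1299-p53 A138V cells (temperature-sensitive p53) exposed 24 h to up to 46 uM compound at 32C, where p53 is wild-type in conformation. Viability read as ATP luminescence and normalised to DMSO and 100 uM tamoxifen. AC50 fitted with the Hill equation.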
# CRE Fsk mod = alters forskolin-stimulated CRE reporter signaling in CHO cells; CHO CRE-bla reporter (cAMP response element driving beta-lactamase), forskolin EC10, beta-lactamase ratio; Potency, µM (highest dose often 38.2 µM), for inactives: top-dose activity change, negative = inhibition, hits mostly activators; hit rate 2.5% among 71,000; active means well fitted activation curve with a large enough effect in the signal ratio, with a control signal flat, not every such curve was filed as active; inconclusive means small, poorly fitted or top-dose-only effect, or effect the other way, or a change in a side signal; the % refers to the signal ratio; further: % of control where 0% means no effect
#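 CRE-bla CHO cells stimulated with EC10 NKH 477 (water-soluble forskolin) and compound titrations, 3 h at 37C; beta-lactamase read with CCF4 after 2 h at room temperature. Activity from 460/530 nm emission ratio, AC50 values for positive or negative modulation.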
# Imprint erasure = genomic imprint erasure induction. AID 1948. Potency, µM (series often up to 60.7 µM), without a hit: top-dose activity change, positive = activation, most hits filed as activators. hit rate 0.02% among 110,000. mouse ES Peg3-LacZ reporter, beta-gal luminescence, 40 h
#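 Readout: BetaGlo luminescence (5 min, room temp) for LacZ from the normally silent maternal Peg3 allele in female Peg3LacZ-Neo ES cells. Cells 300/well, 40 h, 37C, 5% CO2. Data normalized per plate to negative controls.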
# The depositor's hits bear a star; ? = inconclusive; . = not tested or not shown; [ ] = dose if it differs, or a comment. Unless noted, the call rests on the fitted dose curve; in most records, active means well fitted curve in the direction sought with a large enough effect; inconclusive means small, poorly fitted or top-dose-only effect, or another doubt; inactive means no such curve, though single readings can be large; an effect the other way counts as inactive or inconclusive. Potency means the concentration at half of the fitted maximal effect.
SMILES,IkB sig inh,p53ts 39C kill,p53ts 32C tox,CRE Fsk mod,Imprint erasure
COC(=O)c1c(NC(=O)c2nc3ccccc3s2)sc2c1CCN(C(C)=O)C2,?,?,?,3.2µM*,-1%
CCN1CCN(c2oc(COc3ccc(-c4ccccc4)cc3)nc2C#N)CC1,?,18%,45%,5µM*,-30%
O=C(Nc1ccc2c(c1)OCO2)c1noc2c1CCCCC2,?,16µM*,16µM*,?,-75%
COc1cc2nc3c(c([Si](C)(C)C(C)(C)C)c2cc1OC)Cn1c-3cccc1=O,.,22%,21%,16µM*,12%
CCCCN(CCCNC(=O)c1cc(Nc2cccc(SC)c2)nc2ccccc12)Cc1ccccc1,?,4.5µM*,-16%,.,-31%[10.9 µM]
COc1ccccc1CNC(=O)c1cnc2sc(N3CCCCCC3)nn2c1=O,-4%,-13%,-2%,.,-6%[10.9 µM]
O=C(CSc1cccc2cccnc12)N1CCCC1,4µM*,-14%,2%,-20%,-36%
CCOC(=O)c1cccc(NS(=O)(=O)c2cc(-c3cnc(C4CC4)o3)ccc2C)c1,?,27%,23%,.,-7%[10.9 µM]
COc1ccc(CN(Cc2ccco2)C(=O)c2ccccc2F)cc1,?,-4%,7%,.,-8%[10.9 µM]
Fc1ccc([C@@H]2Nc3ccccc3[C@@H]3C=CC[C@@H]32)cc1,?,-19%,-6%,.,17%[10.9 µM]
Cc1cccn2c(=O)cc(COc3cccc(NC(=O)c4ccccc4F)c3)nc12,?,7.9µM*,-5%,.,-3%[10.9 µM]
C[C@@]12CCC(=O)C=C1CC[C@H]1C2[C@@H](O)C[C@]2(C)[C@@H]1CC[C@@]2(O)C(=O)CO (some centres undefined),.,.,.,.,-8%[10.9 µM]
CCCN1Cc2cccc(C(=O)Nc3ccc4c(c3)OCO4)c2C1=O,-2%,1%,-6%,?,-16%
COc1cc2c(cc1OC)C(C(=O)NC1CC1)C1c3ccccc3CCN1C2=O (centres undefined),-1%,3%,1%,26%,-8%
Cn1nc(-c2ccc(Cl)cc2)c2cc(C(=O)NCCCN3CCOCC3)sc21,7%,-16%,0%,7.9µM*,-22%
O=C1c2c(O)ccc([N+](=O)[O-])c2C(=O)c2c([N+](=O)[O-])ccc(O)c21,?,16µM*,0%[1.84 µM],?,-37%
CCOc1ccc(Nc2oc(-c3cccs3)nc2C#N)cc1,2%,1%,-7%,13µM*,-13%
CSc1cccc(Nc2cc(C(=O)NCCc3ccc(Cl)cc3)c3ccccc3n2)c1,?,?,0%,.,-8%[10.9 µM]
CN1CCN(c2ncc3nc(-c4cccc(C#N)c4)c(=O)n(C[C@H]4CCCO4)c3n2)CC1,0%[11.4 µM],2%,-10%,10µM*,-21%
COc1cccc(OCc2nc3ccccc3n2C)c1,0%,20µM*,?,.,-50%[10.9 µM]
COC(=O)c1sccc1NC(=O)c1cccnc1,0%,-2%,7%,13µM*,-9%
Cc1cc2c(n1-c1ccc(C(=O)NCCc3ccc(Cl)cc3)cc1)CCC(C)C2 (centres undefined),.,.,-2%,.,.
CCCCC(CC)CNC(=O)c1ccc(Cn2c(=O)[nH]c3cc(OC)c(OC)cc3c2=O)cc1 (centres undefined),?,4µM*,?,.,-6%[10.9 µM]
CCOc1ccccc1NC(=O)Nc1ccc2nc(N3CCN(C)CC3)cc(C)c2c1,-3%,10µM*,?,.,-8%[10.9 µM]
COc1ccccc1N1CCN(C(=O)c2cc3c(=O)n(C)c4ccccc4c3n2C)CC1,-1%,10%,4%,2µM*,-7%
COc1cccc2sc(N(C)c3ccccc3)nc12,2%,13µM*,10µM*,21%,-64%
O=c1cc(-c2ccccc2)nc2nc(CCc3ccccc3)[nH]n12,5%,8%,13%,-15%,-9%
Cc1ccc(-c2nc(S(=O)(=O)c3ccc(F)cc3)c(N3CCN(c4ccccc4)CC3)o2)cc1,-1%,-1%,-1%,.,-8%[10.9 µM]
Cc1nc2ccccn2c(=O)c1NC(=O)c1ccc(C(F)(F)F)cc1,-2%,-27%,5%,.,2%[10.9 µM]
